In the supplement of paper PMC9262897, “Low-cost anti-mycobacterial drug discovery using engineered E. coli” (Nature Communications, 2022):
Counter-ions that a name gives are not always drawn. ± gives the standard deviation of the averaged measurements.

Tests used:
Assay in all cases: growth (OD600 after 10 h); higher = more growth (less inhibition)
[1] = tested on: E. coli TESEC Alr+ wild-type control; settings: compound 0.1 mM; raw OD600 reference: median of DMSO wells 0.241, cell-free background 0.041
Experimental: (§1)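 TESEC Mtb Alr E. coli, or the Alr+ wild-type control, in 384-well plates with Prestwick library compounds at 0.1 mM and 1% DMSO, across arabinose induction levels of 1E3 to 1E7 nM. Growth is read as OD600 after 10 h at 37 °C in triplicate biological replicates.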

[2] = tested on: E. coli TESEC Mtb Alr; settings: compound 0.1 mM
Experimental: as §1

[3] = tested on: E. coli TESEC Mtb Asd; settings: compound 0.1 mM
Experimental: (§2)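 TESEC E. coli strains in which the native enzyme is deleted and replaced by arabinose-inducible Mtb Asd, DapB, CysH or TrpD, each grown in its selective medium. Strains were screened against the Prestwick library at 0.1 mM and 1% DMSO in 384-well format at low and high arabinose induction. Growth is read as OD600 after 10 h in triplicate.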

[4] = tested on: E. coli TESEC Mtb DapB; settings: compound 0.1 mM
Experimental: as §2

[5] = tested on: E. coli TESEC Alr+ wild-type control; settings: compound 0.1 mM; raw OD600 reference: median of DMSO wells 0.49, cell-free background 0.052
Experimental: (§3)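 TESEC Mtb Alr E. coli (ΔaraC ΔtolC ΔentC Δalr ΔdadX, arabinose-inducible Mtb Alr) or the Alr+ wild-type control strain, grown in defined M9-fructose medium without D-alanine in 96-well plates with Prestwick library compounds at 0.1 mM and 1% DMSO. Low Alr induction is 0.1 µM arabinose and high induction is 10 mM arabinose.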

[6] = tested on: E. coli TESEC Mtb Alr; settings: compound 0.1 mM; remark: listed apart in the source
Experimental: as §3

[7] = arabinose 1000 nM, raw OD600 reference: median of DMSO wells 0.294, cell-free background 0.041
[8] = arabinose 10000 nM, raw OD600 reference: median of DMSO wells 0.264, cell-free background 0.041
[9] = arabinose 100000 nM, raw OD600 reference: median of DMSO wells 0.201, cell-free background 0.041
[10] = arabinose 1000000 nM, raw OD600 reference: median of DMSO wells 0.193, cell-free background 0.041
[11] = arabinose 10000000 nM, raw OD600 reference: median of DMSO wells 0.146, cell-free background 0.041
[12] = arabinose induction (level): High, raw OD600 reference: median of DMSO wells 0.331, cell-free background 0.041
[13] = arabinose induction (level): Low, raw OD600 reference: median of DMSO wells 0.417, cell-free background 0.041
[14] = arabinose induction (level): High, raw OD600 reference: median of DMSO wells […], cell-free background 0.041
[15] = arabinose induction (level): Low, raw OD600 reference: median of DMSO wells 0.227, cell-free background 0.041
[16] = arabinose 100 nM, raw OD600 reference: median of DMSO wells 0.413, cell-free background 0.052
[17] = arabinose 10000000 nM, raw OD600 reference: median of DMSO wells […], cell-free background 0.052

SMILES	growth [1]	growth [2, 7]	growth [2, 8]	growth [2, 9]	growth [2, 10]	growth [2, 11]	growth [3, 12]	growth [3, 13]	growth [4, 14]	growth [4, 15]	growth [5]	growth [6, 16]	growth [6, 17]
CCCN(CCC)C(=O)C(CCC(=O)O)NC(=O)c1ccccc1 (centres undefined) [Proglumide]	0.255 ± 0.0056	0.282 ± 0.036	0.29 ± 0.017	0.22 ± 0.025	0.188 ± 0.0035	0.17 ± 0.0066	0.318 ± 0.075	0.368 ± 0.053	0.205 ± 0.018	0.246 ± 0.019	0.477 ± 0.079	0.415 ± 0.021	0.376 ± 0.033
O=C(c1ccccc1)c1ccc2n1CCC2C(=O)O (centres undefined) [Ketorolac tromethamine]	0.222 ± 0.0085	0.262 ± 0.015	0.253 ± 0.013	0.181 ± 0.01	0.195 ± 0.0049	0.137 ± 0.0035	0.381 ± 0.035	0.331 ± 0.036	0.194 ± 0.02	0.216 ± 0.049	0.531 ± 0.076	0.384 ± 0.016	0.326 ± 0.0097
CCC[C@H](N[C@@H](C)C(=O)N1[C@H](C(=O)O)C[C@@H]2CCCC[C@@H]21)C(=O)OCC [Perindopril]	0.252 ± 0.01	0.309 ± 0.0092	0.286 ± 0.0037	0.208 ± 0.016	0.198 ± 0.024	0.149 ± 0.0041	0.225 ± 0.016	0.392 ± 0.033	0.198 ± 0.01	0.239 ± 0.041	0.555 ± 0.1	0.431 ± 0.0091	0.325 ± 0.0072
C[N+]1(CCCCC[N+]2(C)CCCC2)CCCC1 [Pentolinium bitartrate]	0.24 ± 0.0027	0.282 ± 0.017	0.275 ± 0.0033	0.202 ± 0.014	0.1794 ± 0.0012	0.143 ± 0.0032	0.296 ± 0.037	0.424 ± 0.02	0.1752 ± 0.00061	0.185 ± 0.0091	0.515 ± 0.11	0.415 ± 0.011	0.361 ± 0.006
CC(=O)O[C@H]1C[C@@]2(C)[C@@H](C[C@@H](O)[C@H]3[C@@]4(C)CC[C@@H](O)[C@@H](C)[C@@H]4CC[C@@]32C)/C1=C(\CCC=C(C)C)C(=O)O [Fusidic acid sodium salt]	0.04197 ± 0.0004	0.0422 ± 0.00097	0.0411 ± 0.001	0.0429 ± 0.0003	0.0403 ± 0.00017	0.04237 ± 0.00032	0.0498 ± 0.0038	0.0478 ± 0.0026	0.0536 ± 0.0022	0.052 ± 0.0007	0.05317 ± 0.00047	0.11 ± 0.0058	0.0515 ± 0.00085
Nc1nc(=S)c2ncn([C@@H]3O[C@H](CO)[C@@H](O)[C@H]3O)c2[nH]1 [Thioguanosine]	0.0575 ± 0.0014	0.0503 ± 0.0022	0.0465 ± 0.00055	0.0493 ± 0.00055	0.0474 ± 0.00055	0.05337 ± 0.00021	0.209 ± 0.0071	0.127 ± 0.014	0.174 ± 0.011	0.115 ± 0.032	0.349 ± 0.02	0.225 ± 0.028	0.0964 ± 0.0089
CN(C)CC/C=C1/c2ccccc2COc2ccc(CC(=O)O)cc21 [Olopatadine hydrochloride]	0.2304 ± 0.0017	0.281 ± 0.0096	0.276 ± 0.0029	0.179 ± 0.014	0.231 ± 0.013	0.126 ± 0.0042	0.256 ± 0.056	0.328 ± 0.089	0.198 ± 0.011	0.233 ± 0.015	0.589 ± 0.097	0.425 ± 0.0062	0.361 ± 0.013
CCCCN(CCCC)CCC(O)c1cc2c(Cl)cc(Cl)cc2c2cc(C(F)(F)F)ccc12 (centres undefined) [Halofantrine hydrochloride]	0.24 ± 0.011	0.313 ± 0.006	0.31 ± 0.0059	0.2 ± 0.014	0.18 ± 0.0064	0.175 ± 0.0054	0.282 ± 0.059	0.457 ± 0.054	0.259 ± 0.018	0.291 ± 0.037	0.53 ± 0.019	0.452 ± 0.016	0.427 ± 0.019
